Test results published in PubChem BioAssay AID2731 (National Center for Advancing Translational Sciences (NCATS), 2010).
The other results are listed elsewhere or left out. Records with an inconclusive call do not appear. The source made the active and inactive calls. Calls come from the whole dose curve; as a rule, active = well fitted curve in the direction sought with a large enough effect; inconclusive = small, poorly fitted or top-dose-only effect, or effect the other way, or another doubt; inactive = no such curve, though single readings can be large or run the other way.

experiment: High Content Assay for Compounds that inhibit the Assembly of the Perinucleolar Compartment: PC3M Caspase 3/7 Activation; settings: PC3M-GFP caspase 3/7 activation, luminescence, 24 h; series mostly up to 46.1 µM
Text: High Content Assay for Compounds that inhibit the Assembly of the Perinucleolar Compartment NIH Chemical Genomics Center [NCGC] NIH Molecular Libraries Probe Centers Network [MLPCN] MLPCN Grant: MH082371-01A2 Assay Submitter (PI): Sui Huang, Northwestern University, Feinberg School of Medicine, Cell and Molecular Biology, Chicago, Illinois. The perinucleolar compartment (PNC) is a non-membrane-bound nuclear subdomain that is associated with but structurally distinct from the nucleolus. The PNC is a heritable trait, in which the number of PNCs per cell in daughter cells often mimics that of their mother cells. The PNC is heterogeneous in shape, is stable through interphase, disassembles during mitosis, and reassembles in early G1. The PNC is concentrated with newly synthesized RNA polymerase III (pol III) RNAs (MRP RNA, RNAse P H1 RNA, hY RNAs[hY1, 2, 5], Alu RNA, and SRP [7SL] RNA) and RNA binding proteins (nucleolin, PTB, CUG-BP, KSRP, Raver1, Raver2, and Rod). […] Extensive in vitro studies have shown that the PNC is unique to tumor cells and preferentially forms in tumor cells derived from solid tissues. Examination of cancer cell lines from various origins and malignant capacities has shown that PNC prevalence correlates with the malignancy of tumors and has the potential to be developed as a pan-cancer prognostic marker. […] Although the PNC is associated with a DNA locus and a handful of components have been identified, much remains to be investigated regarding the structure and function of the PNC and its mechanistic link to cancer. We have previously shown that PNC prevalence reduction is a valid strategy to identify compounds that can be used to study the structure and function of the PNC. It is necessary, however, to create a screening platform that is able to test a large number of compounds in an automated fashion. Here we report the development and robustness of an automated whole-cell phenotypic image-based screening assay that is capable of identifying such compounds. We conducted a followup assay to measure the effects of the lead candidates on Caspase 3/7 activation using a luminescent Caspase kit (Caspase 3/7 Glo). The highly metastatic PC3M-GFP reporter cell line was used in this study.
Caspase 3/7 Assay 1. Cells at a density of 75-90% confluency in T175 flasks were harvested using 7 ml TrypLE Express cell dissociation reagent. After dissociation (5 minutes room temperature incubation) 10 ml of complete media was added to the TrypLE/cell suspension. The liquid was transferred to a 50 ml Conical tube and cells were pelleted at 1000 RPM for 5 min. Supernatant was removed and cells were resuspended to a final density of 150-200 cells/ul in complete media. 2. Cells were plated in 5 ul volume (2000 cells/well) into 1536 well White solid bottom plates and allowed to recover and adhere at 37 C in a humidified 5% CO2 incubator for 4 hours. 3. After 4 hour incubation, compound libraries (23 nl of […] in columns 5-48) were transferred to the plates in duplicate using a 1536 well pintool. Camptothecin positive control (59 uM final) was added to column 2 and 1:3 dilutions of camptothecin was added to column 3. DMSO negative controls were present in columns 1 and 4. 4. After a 24 hour incubation in the 37 C incubator, all wells were treated with 3 ul of Caspase Glo 3/7 reagent using a multidrop combi dispenser (ThermoFisher). Bubbles that formed during dispensing were removed by spinning the plates for 1 minutre at 1500 RPM on a table top centrifuge. Plates were incubated at room temperature for 5 minutes. 5. Luminescencent signal was detected on a Viewlux CCD based imager (PerkinElmer) with a clear filter and a 30 second integration time. The The PC3M cell line stably expressing the PTB-GFP was provided by Sui Huang of Northwestern University. The media and cell culture reagents were purchased from Invitrogen (Carlsbad, CA). […]

For `COC(=O)C1=C(C)N(c2ccc(Br)cc2)C(=O)/C1=C\c1ccco1`, which outcome is on record?
The outcome was “inactive”.

With `CC1(c2cccc([N+](=O)[O-])c2)CC(C)(C)N(C(=O)c2ccccc2)c2ccccc21` (stereo unspecified) as the molecule, how does the outcome read?
The outcome was “inactive”.

Which outcome does the source give for `Cn1c2ccccc2c(=O)c2c(=O)n(Cc3ccco3)c(COc3ccccc3)nc21` here?
The outcome was “inactive”.

For `N=c1c2c(-c3ccccc3)c(-c3ccccc3)n(Cc3ccccc3)c2ncn1CCCO`, which outcome is on record?
The outcome was “inactive”.

With `COC(=O)c1ccc(CSc2ccccc2C)o1` as the molecule, how does the outcome read?
Its outcome is “inactive”.

Which outcome does the source give for `CCOC(=O)c1c(-c2cccc(C)c2)csc1NC(=O)c1c(-c2ccccc2)noc1C` here?
Its outcome is “inactive”.
